ChEMBL document CHEMBL4513216, “Probing the Open Global Health Chemical Diversity Library for Multistage-Active Starting Points for Next-Generation Antimalarials” (ACS Infect Dis, 2020)
Hit rate of the full screen: of about 69,000 compounds, about 8,600 (12%) showed an effect of 50% or more. This is one part of a sample in which strong results are shown more often than they occur.

The compounds below were run on Plasmodium berghei (assay: Screen against P. berghei liver stage (PbLuc), transformed with Luciferase, at 10uM). Settings: tested at 10 uM.
Type: functional, HepG2

Row | Structure (SMILES) | INHIBITION [%]
1 | O=C(CS(=O)(=O)Cc1cc(Cl)c2c(c1)OCCCO2)NCC1CC1 | 60.5
2 | CN1CCCCCC1C(=O)N1CCCN(c2ccccc2)CC1 (stereo unspecified) | 45.6
3 | c1ccc2c(Cc3nnc([C@H]4CCN(C5CCC5)C4)o3)c[nH]c2c1 | -4.88
4 | COCC1CN(Cc2cccc(C#N)c2)Cc2nccn2C1 (stereo unspecified) | 25.1
5 | CC(C)n1ccnc1CN1CCOC(CCc2ccccc2)C1 (stereo unspecified) | 9.34
6 | NC(=O)C1CCN(Cc2cc3c(cc2Br)OCCO3)C1 (stereo unspecified) | 71.3
7 | CN(Cc1cccs1)C(=O)c1ccc(=O)n(C)c1 | 53.3
8 | COc1cccc(CNC2CCSC2)c1OC (stereo unspecified) | -7.85
9 | Cc1cnn(CCNCc2ccc(C#N)cc2)c1 | 6.8
10 | CC(NC(=O)NCCn1ccnc1)c1ccc2c(c1)CCC(=O)N2 (stereo unspecified) | -15.5
11 | Cc1nnc2n1CCN(Cc1nc(-c3ccoc3)no1)C2 | -16.75
12 | CN(Cc1nc(C2CC2)no1)C(=O)c1cccc(CC2CCNCC2)c1 | 59.7
13 | CCOCC(O)CN1CCN(C(=O)c2ccc3c(c2)COC3)CC1 (stereo unspecified) | 29.7
14 | Cc1ccc2c(n1)N(C)CCN(C(=O)NC(C)C)C2 | 23.6
15 | COc1ccnc(N2CCCN(c3nc(C4CC4)ns3)CC2)n1 | 77.6
16 | CC(C)(C)CN1CCOC[C@H]1c1nc(-c2cccc(F)c2)c[nH]1 | 64.8
17 | Cc1cc(C(=O)N(C)C)c2c(Br)cccc2n1 | 40.7
18 | NC(=O)C(CNC(=O)COCC(F)(F)F)Cc1ccc(F)cc1 (stereo unspecified) | 17.4
19 | O=C(Nc1nnc[nH]1)C(c1cccc(F)c1)N1CCOCC1 (stereo unspecified) | 52.6

Row | Structure (SMILES) | INHIBITION [%]
20 | COc1ccc(CNC(Cc2cccs2)c2nc(C)c(C)s2)cc1OC (stereo unspecified) | 30.4
21 | COCC(=O)N1CCC(c2cc3ncccc3c(O)n2)CC1 | -27.4
22 | Cc1n[nH]cc1CNCC1(c2ccc3c(c2)OCO3)CCOCC1 | -21.4
23 | CC(C)CNC(=O)Nc1cccc(OCC#N)c1 | -8.4
24 | Cc1ccc(N2CC3(CCN(c4nccs4)C3)C2)nn1 | 58.5
25 | CN(C)CCn1c2c(ccc1=O)CC(NCc1cnn(C)c1)CC2 (stereo unspecified) | 31.2
26 | CCOc1ccc(Cl)c(C(=O)N2CCCC(c3cc(C)[nH]n3)C2)n1 (stereo unspecified) | -4.13
27 | COc1cccc(C2CCN2C(=O)c2cnccn2)c1 (stereo unspecified) | -3.81
28 | O=C1C(Sc2nnnn2C2CC2)CCN1c1ccccc1Cl (stereo unspecified) | 11.4
29 | CS(=O)(=O)N1CCCC(C(=O)Nc2cnn(Cc3ccc(F)cc3)c2)C1 (stereo unspecified) | 30.8
30 | O=C(C1CC1)N1CCC2(CC1)CNCCO2 | 51.2
31 | COCC(=O)N1CCc2cccc(S(=O)(=O)N3CCN(C)CC3)c2C1 | 8.51
32 | CCOCC1CN(c2ccc(C)nn2)Cc2cnn(CC)c21 (stereo unspecified) | 48.4
33 | Cc1nc(NCC(O)CN2CCCCCC2)c2c(C)nn(C)c2n1 (stereo unspecified) | -30.3
34 | c1cncc(-c2noc(CN3CCn4c(nnc4C4CC4)C3)n2)c1 | 15.66
35 | Cc1nc2ccccn2c1CN1C[C@@H](CN(C)CCO)[C@@H](CO)C1 | 29
36 | O=C(Cn1cccn1)NCC1CCCN(Cc2ccccc2)C1 (stereo unspecified) | 13.7
37 | Cc1ccc(O)c(CNc2cccc(CN3CCN(C)CC3)c2)n1 | 13.9
38 | CS(=O)(=O)NC[C@]12COC[C@H]1CN(C(=O)C1CCCCC1)C2 | 13.6

Row | Structure (SMILES) | INHIBITION [%]
39 | CCn1cc(CN2CCCN(C(=O)CCn3cc(C)cn3)CC2)cn1 | 52.5
40 | Clc1snnc1CN1CCCC(Cn2cncn2)C1 (stereo unspecified) | 62.1
41 | CSCCNC(=O)c1coc(COc2ccc(F)cc2)n1 | 49.5
42 | Cc1ccc(CNC(=O)c2nn(C)c3c2CS(=O)(=O)CC3)o1 | 30.8
43 | Cc1cccc(CNC(Cc2ccsc2)c2nc(C)c(C)s2)n1 (stereo unspecified) | 91.6
44 | COc1cccc(-n2cc(CN(C)Cc3ccnc(C(C)C)n3)cn2)c1 | 15.005
45 | CN1[C@H](CN2CCCC2)C[C@@H]2CN(C(=O)c3cccn3C)CC[C@@H]21 | 14.1
46 | CC(NC(=O)NCc1ccc(Cl)cc1)c1ccccn1 (stereo unspecified) | 13.5
47 | Cc1nc(N2CCN(S(C)(=O)=O)CC2)cc(-n2cnc(C)c2C)n1 | 23.9
48 | Fc1ccccc1C1(CNC2CCOC3(CCOCC3)C2)CCCC1 (stereo unspecified) | 14.4
49 | CCN1CCO[C@@H]2CN(C(=O)c3cocn3)C[C@@H]2C1 | 18.7
50 | COc1ccc(C2(NC(=O)c3ccc(=O)n(C)n3)CCCC2)cc1 | 17.7
51 | COCc1ccc(C(=O)N2CC[C@@](O)(COC)C(C)(C)C2)o1 | -26.2
52 | O=C(NC[C@]12COC[C@H]1CN(Cc1nccs1)C2)c1ccsc1 | 7.31
53 | Cc1ncsc1-c1cc(C(=O)NCCO)ccn1 | 42.6
54 | COc1ccc(CC2(C(=O)O)CCN(c3nc(C)ncc3C)CC2)cc1 | -1.25
55 | Cc1cc2c(=O)n3c(nc2s1)CCN(C(=O)c1ccn(C)n1)CC3 | 0.301
56 | COc1ccc(C2CC(=O)Oc3cc(C)[nH]c(=O)c32)c(OC)c1 (stereo unspecified) | 45.7
